Active and inactive are the calls of the source. Unless noted, the rule behind the calls is not given here.
How the values were obtained:
[1] = HepG2 liver cancer cell viability effects, profiling panel, resazurin fluorescence, 24 h, PK04 Diversity Set (AID 1172); conditions: higher = more signal
[2] = basal S. cerevisiae growth modulation, no modifier, primary screen, OD600, strain BY4716, 24 h, basal condition (AID 1173); conditions: OD600, 24 h, higher = more signal, called active from +8 up or from −8 down
[3] = MM1S myeloma cell viability, profiling panel, resazurin fluorescence, basal, 24 h, PK04 Diversity Set (AID 1174); conditions: higher = more signal, called active from +8 up or from −8 down;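 note: MM1S multiple myeloma cell line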
[4] = molecular target: Dihydroorotate dehydrogenase (quinone), mitochondrial (Plasmodium falciparum (isolate 3D7)) (UniProt Q08210); test: PfDHODH enzyme inhibitors, primary screen, biochemical, C-terminal His tag, absorbance 600 nm (AID 1175); conditions: DCIP absorbance 600 nm, higher = more signal, called active from +8 up or from −8 down;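 note: recombinant parasite enzyme with a five histidine tag at its C terminus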
[5] = P. aeruginosa biofilm formation inhibitors, primary screen, strain PAO1, LB-PBS medium, absorbance 600 nm (AID 1176); conditions: P. aeruginosa PAO1 growth/biofilm, A600, 12 h; higher = more signal
[6] = S. cerevisiae RM11-1a growth modifiers, primary screen, strain RM11-1a, OD600, basal, 24 h (AID 1177); conditions: OD600, 24 h, higher = more signal, called active from +8 up or from −8 down;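 note: cultures grown under basal conditions with no added stressor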
[7] = E. coli acrAB mutant growth effects, primary screen, E. coli filamentation inducers, strain DRC39, OD650, 24 h (AID 1178); conditions: higher = more signal, called active from +8 up or from −8 down;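 note: growth measured as culture turbidity by optical density at 650 nm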
[8] = E. coli acrAB mutant growth effects, primary screen, E. coli filamentation inducers, strain DRC39, OD650, 48 h (AID 1179);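 note: screen aims at cell division blockers that make cells filament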; conditions: E. coli DRC39 delta-acrAB growth, higher = more signal, called active from +8 up or from −8 down
[9] = RPMI8226 myeloma cell viability, profiling panel, resazurin fluorescence, basal, 24 h, PK04 Diversity Set (AID 1180); conditions: higher = more signal;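 note: RPMI8826 multiple myeloma cell line at 5000 cells per well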
[10] = molecular target: E3 ubiquitin-protein ligase XIAP (Homo sapiens) (UniProt P98170); test: XIAP binders, primary screen, biophysical, small-molecule microarray, fluorescence 635 nm (AID 1181); conditions: small-molecule microarray binding, higher = more signal;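 note: score merges 667 nm emission and signal to noise over triplicate slides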
[11] = test system: XIP peptide (Xip251-270) binding; test: small-molecule binders of XIP peptide, primary screen, biochemical, small-molecule microarray, fluorescence 635/667 nm, 0.1 µg/mL protein (AID 1182); conditions: fluorescent protein binding, 635 nm, higher = more signal, called active from +8 up or from −8 down
XIP peptide (Xip251-270) = test: small-molecule binders of XIP peptide, primary screen, biochemical, small-molecule microarray, fluorescence 635/667 nm, 0.5 µg/mL protein (AID 1183); conditions: small-molecule microarray binding, fluorescence 635 nm; higher = more signal
[12] = Plasmodium falciparum growth inhibition, primary screen, strain 3D7, DAPI fluorescence, 100 nL (AID 1184);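 note: parasites grown inside human red blood cells in medium with human serum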; conditions: P. falciparum 3D7 growth, 3 d, higher = more signal
[13] = molecular target: Homeobox protein Hox-A13 (Mus musculus) (UniProt Q62424); test: inhibitors of HoxA13-DNA binding, primary screen, biochemical, fluorescence polarization, labeled oligonucleotide (AID 1185); conditions: 15 min, higher = more signal, called active from +8 up or from −8 down
[14] = inhibitors of hydroxyurea-induced Chk1 phosphorylation, primary screen, imaging, HeLa, phospho-Chk1 antibody, percent positive cells (AID 1186); conditions: hydroxyurea-induced phospho-Chk1 immunofluorescence imaging, higher = more signal
[15] = inhibitors of hydroxyurea-induced Chk1 phosphorylation, primary screen, imaging, HeLa, phospho-Chk1 nuclear intensity (AID 1187); conditions: hydroxyurea-induced phospho-Chk1 immunofluorescence imaging, higher = more signal

Dihydroorotate dehydrogenase (quinone), mitochondrial (Plasmodium falciparum (isolate 3D7)), sequence (Q08210 whole entry, looked up): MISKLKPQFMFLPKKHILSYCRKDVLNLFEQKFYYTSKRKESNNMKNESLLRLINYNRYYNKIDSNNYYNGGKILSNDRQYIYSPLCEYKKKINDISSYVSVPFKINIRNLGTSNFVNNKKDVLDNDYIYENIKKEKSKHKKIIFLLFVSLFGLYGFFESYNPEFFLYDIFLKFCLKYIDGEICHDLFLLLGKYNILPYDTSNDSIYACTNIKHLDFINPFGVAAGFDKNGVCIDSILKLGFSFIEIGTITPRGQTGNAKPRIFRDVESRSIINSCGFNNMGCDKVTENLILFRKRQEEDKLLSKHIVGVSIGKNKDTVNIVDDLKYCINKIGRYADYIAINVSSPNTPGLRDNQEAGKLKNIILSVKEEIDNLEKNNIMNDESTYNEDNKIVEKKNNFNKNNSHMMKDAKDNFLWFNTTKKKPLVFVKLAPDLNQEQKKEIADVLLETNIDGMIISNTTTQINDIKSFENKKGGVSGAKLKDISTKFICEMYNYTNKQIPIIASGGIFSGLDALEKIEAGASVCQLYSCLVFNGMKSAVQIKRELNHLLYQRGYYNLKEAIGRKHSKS
Homeobox protein Hox-A13 (Mus musculus), sequence (Q62424 whole entry, looked up): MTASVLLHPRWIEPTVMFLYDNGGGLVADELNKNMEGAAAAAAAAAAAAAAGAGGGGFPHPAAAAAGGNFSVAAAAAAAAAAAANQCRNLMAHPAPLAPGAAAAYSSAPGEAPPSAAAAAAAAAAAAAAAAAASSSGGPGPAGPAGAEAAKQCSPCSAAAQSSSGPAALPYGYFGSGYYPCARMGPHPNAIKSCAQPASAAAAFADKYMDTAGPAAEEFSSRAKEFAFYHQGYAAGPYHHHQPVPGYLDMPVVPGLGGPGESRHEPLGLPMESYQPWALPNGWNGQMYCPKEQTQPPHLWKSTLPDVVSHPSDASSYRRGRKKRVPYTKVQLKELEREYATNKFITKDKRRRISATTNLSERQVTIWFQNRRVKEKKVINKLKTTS
E3 ubiquitin-protein ligase XIAP (Homo sapiens), sequence (P98170 whole entry, looked up): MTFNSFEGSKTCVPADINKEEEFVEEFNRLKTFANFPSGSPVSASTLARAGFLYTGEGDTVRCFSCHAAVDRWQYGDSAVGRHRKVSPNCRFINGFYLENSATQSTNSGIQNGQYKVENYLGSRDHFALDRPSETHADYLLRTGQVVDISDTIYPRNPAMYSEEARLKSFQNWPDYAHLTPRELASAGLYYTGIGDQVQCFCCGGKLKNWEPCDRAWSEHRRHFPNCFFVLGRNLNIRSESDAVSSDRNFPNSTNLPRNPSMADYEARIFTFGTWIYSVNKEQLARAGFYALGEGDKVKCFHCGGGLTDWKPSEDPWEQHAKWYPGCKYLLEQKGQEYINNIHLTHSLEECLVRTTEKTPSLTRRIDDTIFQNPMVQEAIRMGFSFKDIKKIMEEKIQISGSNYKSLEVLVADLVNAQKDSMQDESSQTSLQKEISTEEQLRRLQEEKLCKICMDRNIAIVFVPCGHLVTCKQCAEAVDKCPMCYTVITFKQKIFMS

Compound	z-score [1]	z-score [2]	z-score [3]	composite z-score [4]	z-score [5]	z-score [6]	z-score [7]	z-score [8]	z-score [9]	composite z-score [10]	composite z-score [11]	composite z-score (XIP peptide (Xip251-270))	z-score [12]	z-score [13]	z-score [14]	z-score [15]
COCC(=C=CC[C@H](O)c1ccc(OCCO)cc1)CCO	0.996	-0.415 (inactive)	0.654 (inactive)	-1.15 (inactive)	-0.0342 (inactive)	0.137 (inactive)	0.53 (inactive)	0.209 (inactive)	0.854	0.102	0.407 (inactive)	-0.252	-2.93	-3.28 (inactive)	-0.638 (inactive)	-0.571 (inactive)
COC(=O)C1=CC(CCCO)=CC(c2cccs2)N(Cc2cccc(OC(F)(F)F)c2)C=C1C(=O)OC (stereo not drawn)	-0.872	-0.487 (inactive)	-1.46 (inactive)	-3.05 (inactive)	0.82 (inactive)	0.0036 (inactive)	0.581 (inactive)	0.153 (inactive)	-1.16	-0.0756	0.348 (inactive)	0.706	-1.78	-7.24 (inactive)	0.128 (inactive)	0.39 (inactive)
C=C(COC)/C(=C/C[C@H](OC(=O)c1ccncc1)c1ccc(CO)o1)c1cnc2ccccc2c1	-0.338	0.107 (inactive)	-0.117 (inactive)	-7.5 (inactive)	0.449 (inactive)	0.158 (inactive)	-0.305 (inactive)	-0.343 (inactive)	0.0987	-0.121	1.02 (inactive)	0.447	0.834	-5.63 (inactive)	-0.429 (inactive)	-0.442 (inactive)
CC1=C2[C@@H](CCc3ccccc3)OB(O)C[C@@H]2[C@@H]2C(=O)N(C)C(=O)[C@@H]2C1	0.157	-2.36 (inactive)	-0.313 (inactive)	-0.628 (inactive)	0.212 (inactive)	0.154 (inactive)	0.672 (inactive)	0.561 (inactive)	-0.265	-0.239	0.796 (inactive)	0.472	0.278	-5.07 (inactive)	0.0183 (inactive)	0.0905 (inactive)
NCCCCCNC(=O)[C@@H]1C[C@@H]2C(=O)N[C@@H](CCCCN)C(=O)N2[C@@H]1c1ccc(O)cc1	0.983	1.95 (inactive)	0.116 (inactive)	0.0173 (inactive)	2.49 (inactive)	2.39 (inactive)	-0.0253 (inactive)	-0.14 (inactive)	0.249	0.554	0.439 (inactive)	0.827	-1.56	1.23 (inactive)	-0.484 (inactive)	-0.497 (inactive)
COCCOC(=O)N1C(=O)[C@@]2(c3cc(C#CCC(C(=O)OC)C(=O)OC)ccc31)[C@H](c1ccc(OCCO)cc1)N1[C@H](c3ccccc3)[C@H](c3ccccc3)OC(=O)[C@H]1[C@@H]2C(=O)N1CCc2cc(OC)c(OC)cc2C1	0.125	2.56 (inactive)	0.26 (inactive)	-0.523 (inactive)	2.25 (inactive)	3.32 (inactive)	0.301 (inactive)	0.294 (inactive)	0.504	0.112	1.24 (inactive)	0.727	-2	2.86 (inactive)	-0.0277 (inactive)	0.246 (inactive)
COc1cc(NN2C(C(O)c3cc(OC)c(OC)c(OC)c3)C=CC3C(=O)N(C)C(=O)C32)cc(OC)c1OC (stereo not drawn)	-0.177	0.712 (inactive)	-0.464 (inactive)	-1.27 (inactive)	0.366 (inactive)	0.276 (inactive)	-0.0468 (inactive)	0.179 (inactive)	-0.97	-0.144	0.248 (inactive)	0.438	-0.354	-4.51 (inactive)	-0.325 (inactive)	-0.328 (inactive)
CCCCCN1CC=CC23O[C@@H]4C=CCCOC(=O)C4[C@H]2C(=O)N(CCCCCCO)[C@@H]3C1=O (stereo partly drawn)	0.678	0.605 (inactive)	0.0267 (inactive)	0.401 (inactive)	0.55 (inactive)	0.543 (inactive)	0.649 (inactive)	0.567 (inactive)	0.424	0.0702	0.592 (inactive)	-0.199	-0.103	-4.59 (inactive)	-0.0991 (inactive)	0.155 (inactive)
CC(C)(C)OC(=O)CC[C@@]1(C(=O)NCC(O)CO)N=C(c2ccc(OCCCO)cc2)O[C@@H]1c1ccccc1CN=[N+]=[N-] (stereo partly drawn)	0.507	-0.215 (inactive)	-0.0579 (inactive)	0.345 (inactive)	0.869 (inactive)	-0.181 (inactive)	0.642 (inactive)	-0.154 (inactive)	0.126	0.153	-0.246 (inactive)	0.57	-0.711	-5.44 (inactive)	0.436 (inactive)	0.71 (inactive)
C[N+](C)(C)CCCCCCNC(=O)[C@@H]1C[C@@H]2C(=O)N3CCC[C@H]3C(=O)N2[C@@H]1c1ccc(O)cc1	1.4	-0.827 (inactive)	1.02 (inactive)	-1.53 (inactive)	-0.984 (inactive)	-0.0176 (inactive)	0.0464 (inactive)	-0.207 (inactive)	0.441	-0.169	0.45 (inactive)	0.723	0.0301	-1.82 (inactive)	-0.265 (inactive)	0.127 (inactive)
CCCN1C(=O)[C@]2(Cc3ccccc31)N=C(c1ccc(OCCCO)cc1)O[C@@H]2c1ccccc1	-0.222	-1.72 (inactive)	-1.31 (inactive)	1.16 (inactive)	0.0279 (inactive)	1.4 (inactive)	1.15 (inactive)	-0.413 (inactive)	-0.804	0.0605	-0.0074 (inactive)	0.763	-2.32	-6.66 (inactive)	0.0183 (inactive)	0.825 (inactive)
CC(C)(C)OC(=O)COc1cccc(C(=O)CCN2CCOCC2)c1	0.454	-10.3 (active)	-0.971 (inactive)	-3.31 (inactive)	-1.03 (inactive)	-0.616 (inactive)	0.215 (inactive)	0.0359 (inactive)	-3.51	-0.203	0.123 (inactive)	0.248	-0.367	-1.11 (inactive)	-0.118 (inactive)	0.0155 (inactive)
COCCOC(=O)N1C(=O)[C@@]2(c3cc(C#CCNC(N)=O)ccc31)[C@H](C(N)=O)[C@H]1C(=O)O[C@H](c3ccccc3)[C@H](c3ccccc3)N1[C@@H]2c1ccccc1OCCO	-0.281	0.407 (inactive)	-0.126 (inactive)	-0.235 (inactive)	0.986 (inactive)	1.59 (inactive)	-0.0653 (inactive)	-0.0752 (inactive)	-0.0771	-0.135	0.253 (inactive)	0.485	0.0701	-2.45 (inactive)	0.0661 (inactive)	0.588 (inactive)
CC(C)C(O)C1C=CC2C(=O)N(c3ccccc3)C(=O)C2N1Nc1ccccc1 (stereo not drawn)	-0.196	-2.05 (inactive)	-0.302 (inactive)	-0.85 (inactive)	0.835 (inactive)	0.334 (inactive)	0.562 (inactive)	0.376 (inactive)	-0.825	0.123	1.33 (inactive)	0.852	-0.752	-4.18 (inactive)	0.436 (inactive)	0.581 (inactive)
CC(C)NC(=O)[C@@]1(c2ccc([N+](=O)[O-])cc2)CC(=O)N(C2CCCCC2)[C@@H]1c1ccc(CO)cc1	1.2	0.178 (inactive)	1.16 (inactive)	1 (inactive)	-0.0249 (inactive)	0.852 (inactive)	0.389 (inactive)	1.29 (inactive)	0.367	0.112	1.15 (inactive)	0.786	-0.385	-3.11 (inactive)	0.127 (inactive)	0.0865 (inactive)
C=CCNC(=O)[C@@H]1[C@H]2C(=O)O[C@H](c3ccccc3)[C@H](c3ccccc3)N2[C@H](c2ccc(O)cc2)[C@@]12C(=O)N(C(=O)OCCOC)c1ccc(C#CC3=CCCCC3)cc12	-0.411	0.0346 (inactive)	-0.279 (inactive)	0.235 (inactive)	1.26 (inactive)	0.891 (inactive)	-0.713 (inactive)	-0.277 (inactive)	-1.09	-0.0056	0.423 (inactive)	0.672	0.608	-0.465 (inactive)	-0.472 (inactive)	-1.01 (inactive)
CCCCCCCCCCC(O)C1C=CC2C(=O)N(c3ccccc3)C(=O)C2N1Nc1ccc(C#N)cc1 (stereo not drawn)	-2.08	1.18 (inactive)	-0.653 (inactive)	0.481 (inactive)	0.571 (inactive)	1.25 (inactive)	-0.275 (inactive)	0.598 (inactive)	-2.09	1.38	1.53 (inactive)	0.419	-0.562	-1.23 (inactive)	0.0905 (inactive)	0.15 (inactive)
C=C(/C(=C/C[C@H](OC(C)=O)c1ccc(CO)o1)c1cnc2ccccc2c1)C(C)C	0.523	-0.269 (inactive)	-0.575 (inactive)	-7.07 (inactive)	0.898 (inactive)	0.376 (inactive)	0.307 (inactive)	-0.219 (inactive)	-0.659	-0.0095	0.0103 (inactive)	0.769	-1.14	-6.46 (inactive)	-0.136 (inactive)	0.181 (inactive)

Source: PubChem BioAssay
